{
  "source": "paper PMC11062922",
  "about": "(Nature Chemical Biology, 2023)",
  "parameters_in_all_cases": "species or system human, MV4-11 + K-562 + COLO205 + SK-N-BE2 + OVCAR-8",
  "key": {"CDKL5": {"tested_on": "CDKL5", "details": "read-out: apparent Kd, compound concentrations: 100 nM and 1000 nM (sheet 'Samples'), n = 1"}, "CLK1": {"tested_on": "CLK1", "details": "read-out: apparent Kd, compound concentrations: 100 nM and 1000 nM (sheet 'Samples'), n = 1"}, "CLK2": {"tested_on": "CLK2", "details": "read-out: apparent Kd; compound concentrations: 100 nM and 1000 nM (sheet 'Samples'), CATDS: 0.135718758721844; n = 1"}, "GSK3A": {"tested_on": "GSK3A", "details": "read-out: apparent Kd, compound concentrations: 100 nM and 1000 nM (sheet 'Samples'), n = 1"}, "GSK3B": {"tested_on": "GSK3B", "details": "read-out: apparent Kd, compound concentrations: 100 nM and 1000 nM (sheet 'Samples'), n = 1"}, "ICK": {"tested_on": "ICK", "details": "read-out: apparent Kd, compound concentrations: 100 nM and 1000 nM (sheet 'Samples'), n = 1"}, "PRKCA": {"tested_on": "PRKCA", "details": "read-out: apparent Kd; compound concentrations: 100 nM and 1000 nM (sheet 'Samples'), CATDS: 8.3091420111897102E-2; n = 1"}, "PRKCB": {"tested_on": "PRKCB", "details": "read-out: apparent Kd; compound concentrations: 100 nM and 1000 nM (sheet 'Samples'), CATDS: 7.1835327532873305E-2; n = 1"}, "PRKCD": {"tested_on": "PRKCD", "details": "read-out: apparent Kd; compound concentrations: 100 nM and 1000 nM (sheet 'Samples'), CATDS: 8.6510432478471705E-2; n = 1"}, "PRKCQ": {"tested_on": "PRKCQ", "details": "read-out: apparent Kd; compound concentrations: 100 nM and 1000 nM (sheet 'Samples'), CATDS: 8.9522770196270404E-2; n = 1"}, "CDK7": {"tested_on": "CDK7", "details": "read-out: apparent Kd; compound concentrations: 100 nM and 1000 nM (sheet 'Samples'), CATDS: 5.1614283275692202E-2; n = 1"}, "CDK9": {"tested_on": "CDK9", "details": "read-out: apparent Kd; compound concentrations: 100 nM and 1000 nM (sheet 'Samples'), CATDS: 7.5250343499568897E-2; n = 1"}, "CLK4": {"tested_on": "CLK4", "details": "read-out: apparent Kd; compound concentrations: 100 nM and 1000 nM (sheet 'Samples'), CATDS: 0.17259551294748199; n = 1"}, "DYRK1A": {"tested_on": "DYRK1A", "details": "read-out: apparent Kd; compound concentrations: 100 nM and 1000 nM (sheet 'Samples'), CATDS: 5.4131433130879598E-2; n = 1"}, "ERCC2": {"tested_on": "ERCC2", "details": "read-out: apparent Kd; compound concentrations: 100 nM and 1000 nM (sheet 'Samples'), CATDS: 5.1102609842245399E-2; n = 1"}, "FLT3": {"tested_on": "FLT3", "details": "read-out: apparent Kd; compound concentrations: 100 nM and 1000 nM (sheet 'Samples'), CATDS: 7.2287914746840001E-2; n = 1"}, "PIP4K2C": {"tested_on": "PIP4K2C", "details": "read-out: apparent Kd; compound concentrations: 100 nM and 1000 nM (sheet 'Samples'), CATDS: 4.9119421247087701E-2; n = 1"}, "TGFBR2": {"tested_on": "TGFBR2", "details": "read-out: apparent Kd; compound concentrations: 100 nM and 1000 nM (sheet 'Samples'), CATDS: 0.19336486168442599; n = 1"}, "PRKAG2": {"tested_on": "PRKAG2", "details": "read-out: apparent Kd; compound concentrations: 100 nM and 1000 nM (sheet 'Samples'), CATDS: 0.49360231247915698; n = 1"}, "MAPK10": {"tested_on": "MAPK10", "details": "read-out: apparent Kd; compound concentrations: 100 nM and 1000 nM (sheet 'Samples'), CATDS: 0.149195814483779; n = 1"}, "MAPK14": {"tested_on": "MAPK14", "details": "read-out: apparent Kd; compound concentrations: 100 nM and 1000 nM (sheet 'Samples'), CATDS: 0.62465881952288804; n = 1"}, "MAPK9": {"tested_on": "MAPK9", "details": "read-out: apparent Kd; compound concentrations: 100 nM and 1000 nM (sheet 'Samples'), CATDS: 0.14319279027503101; n = 1"}, "MAPKAPK2": {"tested_on": "MAPKAPK2", "details": "read-out: apparent Kd; compound concentrations: 100 nM and 1000 nM (sheet 'Samples'), CATDS: 0.37042886154437599; n = 1"}},
  "note": "Read-outs that look alike come from different tables or passages of the source.",
  "data": [
    {"smiles": "Cn1cc(C2=C(c3cn(C)c4cc(N)ccc34)C(=O)NC2=O)c2ccccc21", "note": "[RO0317511-000]", "values": [
      {"measurement": "potency estimated from few doses", "setting": "CDKL5; CATDS: 7.1774388141359599E-2", "value": 1.81, "unit": "µM"},
      {"measurement": "potency estimated from few doses", "setting": "CLK1; CATDS: 9.43888536674687E-2", "value": 0.816, "unit": "µM"},
      {"measurement": "potency estimated from few doses", "setting": "CLK2", "value": 0.386, "unit": "µM"},
      {"measurement": "potency estimated from few doses", "setting": "GSK3A; CATDS: 0.18937077321649401", "value": 0.223, "unit": "µM"},
      {"measurement": "potency estimated from few doses", "setting": "GSK3B; CATDS: 0.20850333664225901", "value": 0.193, "unit": "µM"},
      {"measurement": "potency estimated from few doses", "setting": "ICK; CATDS: 0.107034687138564", "value": 0.614, "unit": "µM"},
      {"measurement": "potency estimated from few doses", "setting": "PRKCA", "value": 1.14, "unit": "µM"},
      {"measurement": "potency estimated from few doses", "setting": "PRKCB", "value": 1.8, "unit": "µM"},
      {"measurement": "potency estimated from few doses", "setting": "PRKCD", "value": 1.02, "unit": "µM"},
      {"measurement": "potency estimated from few doses", "setting": "PRKCQ", "value": 0.93, "unit": "µM"}
    ]},
    {"smiles": "FC(F)(F)c1cc(Br)cc(Nc2nccc(-c3cnn4ncccc34)n2)c1", "note": "[GW810578X]", "values": [
      {"measurement": "potency estimated from few doses", "setting": "CDK7", "value": 1.74, "unit": "µM"},
      {"measurement": "potency estimated from few doses", "setting": "CDK9", "value": 0.461, "unit": "µM"},
      {"measurement": "potency estimated from few doses", "setting": "CDKL5; CATDS: 0.13413982703885399", "value": 0.127, "unit": "µM"},
      {"measurement": "potency estimated from few doses", "setting": "CLK1; CATDS: 0.18636177679303401", "value": 0.0726, "unit": "µM"},
      {"measurement": "potency estimated from few doses", "setting": "CLK4", "value": 0.082, "unit": "µM"},
      {"measurement": "potency estimated from few doses", "setting": "DYRK1A", "value": 1.41, "unit": "µM"},
      {"measurement": "potency estimated from few doses", "setting": "ERCC2", "value": 1.83, "unit": "µM"},
      {"measurement": "potency estimated from few doses", "setting": "FLT3", "value": 0.516, "unit": "µM"},
      {"measurement": "potency estimated from few doses", "setting": "GSK3A; CATDS: 6.4716553061548596E-2", "value": 0.724, "unit": "µM"},
      {"measurement": "potency estimated from few doses", "setting": "GSK3B; CATDS: 9.1324175022244006E-2", "value": 0.282, "unit": "µM"},
      {"measurement": "potency estimated from few doses", "setting": "ICK; CATDS: 7.1869443211344197E-2", "value": 0.525, "unit": "µM"},
      {"measurement": "potency estimated from few doses", "setting": "PIP4K2C", "value": 2.25, "unit": "µM"},
      {"measurement": "potency estimated from few doses", "setting": "TGFBR2", "value": 0.0685, "unit": "µM"}
    ]},
    {"smiles": "COc1ccc(Nc2nccc(N3CCC(NC(=O)Nc4cc(C)ccc4C)C3)n2)cc1", "note": "(stereo not drawn) [GSK1379741A]", "values": [
      {"measurement": "potency estimated from few doses", "setting": "CDKL5; CATDS: 0.50656570893737995", "value": 1.86, "unit": "µM"},
      {"measurement": "potency estimated from few doses", "setting": "PRKAG2", "value": 1.96, "unit": "µM"}
    ]},
    {"smiles": "Cl.Cn1c(=O)c(Oc2ccc(F)cc2F)cc2cnc(N[C@H]3CCOC3)nc21", "note": "[RO3311017-001]", "values": [
      {"measurement": "potency estimated from few doses", "setting": "CDKL5; CATDS: 0.14258501509608601", "value": 1.54, "unit": "µM"},
      {"measurement": "potency estimated from few doses", "setting": "MAPK10", "value": 1.26, "unit": "µM"},
      {"measurement": "potency estimated from few doses", "setting": "MAPK14", "value": 0.0192, "unit": "µM"},
      {"measurement": "potency estimated from few doses", "setting": "MAPK9", "value": 1.51, "unit": "µM"},
      {"measurement": "potency estimated from few doses", "setting": "MAPKAPK2", "value": 0.0545, "unit": "µM"}
    ]}
  ]
}
